IL1B secr inh: qHTS for Inhibitors of Inflammasome Signaling: IL-1-beta AlphaLISA Primary Screen; 360,000 tested, 4.7% active; THP-1 LPS/ATP IL-1B secretion, AlphaLISA, 16 h; stronger effect = lower value; activity change, % at 57.5 µM; AID 743279, 2014; in the data active means activity change below about -50%; inconclusive means mostly about -30% to -49%; further: on the % scale 0 is the no-effect control and ±100 the full control effect
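Secreted IL-1B measured by AlphaLISA bead assay after 16 h compound exposure of THP-1 cells; compounds (final up to 57.5 uM) added 1 h before LPS (250 ng/mL) and ATP (1.25 mM) stimulation; lower signal means less secretion.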
MCF10A rerep: A quantitative high throughput screen for small molecules that induce DNA re-replication in MCF 10a normal breast cells. MCF 10A DNA re-replication, Hoechst nuclear intensity, 48 h. Potency, µM (titrated, usually from 46.1 µM), inactives show at the top dose activity, positive = re-replication, most hits filed as activators. 350,000 tested, 2.9% active; further: potency means the concentration at half of the fitted maximal effect; % of control where 0% means no effect; nearly all actives have a fitted effect of over 50% in size
KB-V1 MDR tox: qHTS assay for MDR1-selective chemotherapeutics: Primary screen using the drug-selected MDR subline cells KB-V1. KB-V1 MDR cells viability, CellTiter-Glo, 72 h. Potency, µM (top dose mostly 46.1 µM), hits mostly cytotoxic. 400,000 tested, 3.4% active. AID 1347076, 2019; further: potency means the concentration at half of the fitted maximal effect; on the % scale 0 is the no-effect control and ±100 the full control effect; nearly all actives have a fitted effect of over 60% in size
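KB-V1 MDR subline cells in DMEM (phenol-red free, 10% FBS) exposed to compounds in qHTS concentration series for 72 h at 37 degrees C. Viability read by CellTiter-Glo luminescence; concentration-effect curves fitted after normalization and correction.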
KB-3-1 cytotox: qHTS assay for MDR1-selective chemotherapeutics: Primary screen using the parental adenocarcinoma cell KB-3-1; KB-3-1 viability, CellTiter-Glo ATP luminescence, 72 h; Potency, µM (highest dose often 46.1 µM), actives largely listed as cytotoxic; 400,000 tested, 1.4% active; further: potency means the concentration at half of the fitted maximal effect; on the % scale 0 is the no-effect control and ±100 the full control effect; nearly all actives have a fitted effect of over 60% in size
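Cells are dispensed, compounds pinned in, plates held at 37 °C for 72 h, then CellTiter-Glo is added and luminescence read after 10 minutes. Cell line: parental KB-3-1 in phenol-red-free DMEM, 10% FBS.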
SW480 rereplic: A quantitative high throughput screen for small molecules that induce DNA re-replication in SW480 colon adenocarcinoma cells | Potency, µM (doses to about 46.1 µM), for the others: top-dose re-replication activation, hits mostly activators | 340,000 tested, 1.8% active | SW480 DNA re-replication, Hoechst DNA content imaging, 48 h; further: potency means the concentration at half of the fitted maximal effect; % of control where 0% means no effect; nearly all actives have a fitted effect of over 55% in size
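Readout is total intensity of Hoechst-stained nuclei, excited at 405 nm and collected at 500-530 nm. Compound treatment lasted 48 hr at 37 C in 5% CO2 before staining.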
* marks the source's active call; other numbers are inactive results; i = inactive; ? = inconclusive; nt = no result shown; [ ] = another dose, or the depositor's remark. The list is not random: actives were taken first. Their share in the collection is about 9.9%. Unless noted, the call rests on the fitted dose curve; in most records, active means well fitted curve in the direction sought with a large enough effect; inconclusive means small, poorly fitted or top-dose-only effect, or another doubt; inactive means no such curve, though single readings can be large; an effect the other way counts as inactive or inconclusive.

SMILES | IL1B secr inh | MCF10A rerep | KB-V1 MDR tox | KB-3-1 cytotox | SW480 rereplic
COC(C(=O)C(O)C(C)O)C1Cc2cc3cc(OC4CC(OC5CC(O)C(O)C(C)O5)C(O)C(C)O4)c(C)c(O)c3c(O)c2C(=O)C1OC1CC(OC2CC(OC3CC(O)C(OC)C(C)O3)C(O)C(C)O2)C(O)C(C)O1 (stereo not drawn) | -88.7* | -10.5% | i | 0.184µM* | -9.5%
CC(C)(C)OC(=O)N1CCC(c2cc(-c3cccs3)n[nH]2)CC1 | -75.8* | 6.0% | i | i | 4.9%
O=C(Nc1ccnn1C1CCN(C/C=C/c2ccccc2)CC1)c1ccccc1 | ? | -5.6% | nt | nt | -5.6%
Oc1ccc(CN2CCc3ccccc3C2)c2cccnc12 | 11.7 | 2.31µM* | ? | 4.61µM* | ?
COc1ccc(CNCc2c(O)c(Cl)cc3c(C)c(C)c(=O)oc23)c(OC)c1 | 31.2 | ? | i | i | ?
Cn1c(=O)c2cc(NC(=S)NC3CCCCC3)ccc2n1-c1ccccc1 | -10.1 | nt | i | i | nt
CC(C)(C)OC(=O)N1CCC(NC(=O)c2[nH]cnc2C(=O)Nc2cccc(Cl)c2)CC1 | -58.2* | -10.6% | ? | i | 0.6%
C[C@H](CO)N1C[C@H](C)[C@@H](CN(C)S(=O)(=O)c2ccccc2)Oc2c(NC(=O)NC3CCCCC3)cccc2C1=O | -50.8* | -1.2% | i | i | -0.1%
CC(=O)OC[C@H]1O[C@@H](Oc2cc(O)cc3oc(-c4ccc(O)cc4)cc(=O)c23)[C@H](O[C@@H]2O[C@@H](C)[C@H](O)[C@@H](O)[C@H]2O)[C@@H](O)[C@@H]1O | 21.6 | -6.7% | i | i | -6.0%
CC(=O)c1c(C)[nH]c(C(=O)OCC(=O)Nc2ccccc2Cl)c1C | 127.1 | 7.3% | 4.61µM* | 20.6µM* | -0.2%
CCCC12CN3CC(CCC)(CN(C1)C3c1c(C)[nH]c(=O)[nH]c1=O)C2=O (stereo not drawn) | nt | nt | i | i | nt
CC(C)C1C(c2ccccc2)NC(c2ccccc2)CC1(O)c1ccc(F)cc1 (stereo not drawn) | 0.0 | 16.4µM* | i | i | ?
COc1ccc(CCNC(=O)c2cc(S(=O)(=O)N3CCOCC3)ccc2N2CCCC2)cc1OC | 7.2 | -0.9% | i | i | -2.5%
COc1ccc(NC(=O)CCCNC(=O)Cn2cnc3sc4c(c3c2=O)CCCC4)c(OC)c1 | -15.2 | 1.4% | 20.6µM* | i | -1.5%
Cc1ccc(SCc2cc(=O)[nH]c(Nc3nc(C)c4cccc(C)c4n3)n2)cc1 | 5.9 | -6.0% | 20.6µM* | i | -0.8%
CC(C)CN(CC(C)C)C1=N/C(=C\c2ccco2)C(=O)N1c1ccccc1 | 6.9 | 14.6µM* | i | i | ?
COc1ccc2nc(C)cc(N3CCN(S(=O)(=O)c4ccccc4F)CC3)c2c1 | ? | 4.2% | i | i | -8.1%
CCCCOc1ncnc2c1[nH]c1ccc(C)cc12 | nt | -2.0% | 7.31µM* | ? | -1.1%
CC[n+]1ccccc1/C=C1\Sc2ccc(C)cc2N1C | -77.5* | ? | i | ? | -2.4%
Cc1cc(NCCCn2ccnc2)n2c(nc3ccccc32)c1C#N | -14.3 | ? | i | i | 3.0%
CCOC(=O)c1c(-c2ccc(OC)cc2)csc1NC(=O)COc1ccc2c(C)cc(=O)oc2c1 | 5.8 | 17.7% | i | ? | -1.2%
COc1cc(/C=C2/CC/C(=C/c3ccc(O)c(OC)c3)C2=O)ccc1O | -17.4 | ? | ? | ? | 3.0%
O=C(Nc1ccc(Br)cc1)c1cc(-c2ccncc2)nc2ccccc12 | 12.6 | ? | i | ? | 16.4µM*
CCc1ccc(C2=NN(S(C)(=O)=O)C(c3cccs3)C2)cc1 (stereo not drawn) | -6.3 | 7.8% | 14.6µM* | ? | -7.8%
CCOC(=O)N1CCN(Cc2ccc(O)c3ncccc23)CC1 | -8.8 | 20.6µM* | i | ? | 5.8µM*
SMILES | IL1B secr inh | MCF10A rerep | KB-V1 MDR tox | KB-3-1 cytotox | SW480 rereplic
O=c1c2ccccc2nc(/C=C/c2c[nH]c3ccccc23)n1CCO | -92.3* | ? | ? | i | 15.9%
NN1C(=O)NC(c2ccccc2)(c2ccccc2)C1=O | -0.2 | 0.731µM* | i | i | 11.3%
Cc1ccc(S(=O)(=O)N2CCN(C(=O)CN3C(=O)c4ccc([N+](=O)[O-])cc4C3=O)CC2)c(C)c1 | 13.0 | 14.8% | i | i | 7.6%
CCCCC(=O)OCc1c(-c2cccc(OC)c2)ncc2ccccc12 | -1.0 | 8.8% | i | i | 2.4%
COCCCNC(=O)CSc1nc2ccccc2c(=O)n1CCc1ccc(S(N)(=O)=O)cc1 | -18.5 | 3.4% | i | i | -11.3%
O=C(NCc1ccccc1)c1ccc(CN2CCC(Cc3ccccc3)CC2)cc1 | -29.3 | 13.7% | i | i | 22.3%
COc1ccc(-c2nc3ccc(Cl)cn3c2NC2CCCCC2)cc1SC1CCCCC1 | -58.3* | 16.4µM* | i | ? | -0.7%
Cc1cccc(C(=O)OCC(=O)NC2CC2)c1O | -2.0 | 1.0% | i | i | 0.3%
Cc1nc2ccc(C(=O)NCCc3c[nH]c4ccccc34)cn2c1N(C)C(=O)CCc1ccccc1 | -4.6 | nt | i | i | nt
C#CCOCCOCCOCCNc1nc(N2CCN(C(=O)CCCCCCCCCCNC(=O)[C@@H]([C@H](C)O)n3cc(C)nn3)CC2)nc(N2CCN(C(=O)CCCCCCCCCCNC(=O)[C@@H]([C@H](C)O)n3cc(C)nn3)CC2)n1 | -18.3 | 13µM* | i | ? | 2.2%
Cc1cccc(NC(=O)c2ccc([N+](=O)[O-])o2)c1C | -88.9* | 13µM* | ? | i | 7.31µM*
CC(=O)c1c(C)[nH]c(C(=O)COc2ccc3ccc(=O)oc3c2)c1C | -10.2 | 18.5% | ? | i | -2.0%
Cc1cccc(-n2ncc3c(NCCN4CCOCC4)ncnc32)c1 | -16.5 | 2.2% | i | i | -3.3%
Brc1ccc2c(c1)OCCOCCOCCOCCOCCO2 | -0.7 | -2.2% | i | i | -6.1%
Cc1ccc(N2CCN(c3nc4ccc(C(=O)c5ccccc5)cc4n4cnnc34)CC2)c(C)c1 | nt | nt | i | i | nt
O=C(CSCc1nc2c(nnn2Cc2ccc(F)cc2)c(=O)[nH]1)Nc1cccc(C(F)(F)F)c1 | 30.6 | 3.1% | i | i | 0.6%
C[C@H](CO)N1C[C@H](C)[C@@H](CN(C)C(=O)NC2CCCCC2)Oc2ccc(NC(=O)C3CC3)cc2C1=O | 2.2 | 71.4% | i | i | -9.2%
COc1ccc(C(=O)/C=C/c2ccc(N(C)C)cc2)c(OC)c1 | -100.1* | 16.4µM* | ? | ? | ?
Cc1cc(Sc2nc(N)ncc2[N+](=O)[O-])ncn1 | -108.7* | ? | i | 16.4µM* | ?
CCC(=O)Nc1cccc(-n2nnnc2SCC(=O)N2CCCCC2)c1 | 10.8 | -1.0% | i | i | -11.3%
C=CC[C@]12CCc3sccc3C1N(c1ccc(C(=O)OCC)cc1)C2=O (stereo partly drawn) | -2.8 | 27.9% | i | i | 0.4%
C[C@H]1[C@@H](Cc2cc(Cl)cc(Cl)c2)N(c2ccccc2)c2ccccc2CN1Cc1ccccc1 | -1.2 | nt | i | ? | nt
Cc1cc(=O)[nH]c(N/N=C/c2ccccc2Cl)n1 | -13.5 | ? | i | i | 11.2%
CCOc1ccc(NC(=O)C(=O)NCC(c2cccnc2)N2CCc3ccccc32)cc1 (stereo not drawn) | nt | nt | 18.4µM* | ? | nt
O=C(CN1C(=O)/C(=C/c2ccc(C(F)(F)F)cc2)Sc2ccccc21)NCCCN1CCOCC1 | ? | 20.6µM* | i | i | ?
CC(C)(C)c1cc[n+](C2=C([O-])c3ccccc3C(=O)/C2=N\S(=O)(=O)c2ccccc2)cc1 | nt | 5.3% | i | i | ?

Source: PubChem (National Center for Advancing Translational Sciences (NCATS))
